uPA surface inh = inhibitors of cell surface uPA generation | Potency, µM (series often up to 38.3 µM), without a hit: at the highest dose activity change, negative = inhibition, actives largely listed as inhibitors | 330,000 tested, 0.31% active | cell surface uPA generation assay, qHTS; active = well fitted inhibition curve with a large enough effect; inconclusive = small, poorly fitted or top-dose-only effect; inactive = no such curve, though single readings can be large or run the other way; tested in mouse RAW 264.7 cells; also: potency is read from the fitted curve at half-maximal effect; % is scaled to controls: 0 for no effect and ±100 for the full control effect; nearly all actives have a fitted effect of over 55% in size
TRPV1 agonist = activates the human vanilloid receptor TRPV1; Q8NER1; TRPV1-expressing cells, Fluo-8 calcium influx, agonist mode; activation, % at 8.33 µM; 320,000 tested, 0.19% active; in the data active = activation above about 80%; inconclusive = between about 30% and that limit; also: 0% is about no effect
Target sequence (Q8NER1 whole entry, looked up): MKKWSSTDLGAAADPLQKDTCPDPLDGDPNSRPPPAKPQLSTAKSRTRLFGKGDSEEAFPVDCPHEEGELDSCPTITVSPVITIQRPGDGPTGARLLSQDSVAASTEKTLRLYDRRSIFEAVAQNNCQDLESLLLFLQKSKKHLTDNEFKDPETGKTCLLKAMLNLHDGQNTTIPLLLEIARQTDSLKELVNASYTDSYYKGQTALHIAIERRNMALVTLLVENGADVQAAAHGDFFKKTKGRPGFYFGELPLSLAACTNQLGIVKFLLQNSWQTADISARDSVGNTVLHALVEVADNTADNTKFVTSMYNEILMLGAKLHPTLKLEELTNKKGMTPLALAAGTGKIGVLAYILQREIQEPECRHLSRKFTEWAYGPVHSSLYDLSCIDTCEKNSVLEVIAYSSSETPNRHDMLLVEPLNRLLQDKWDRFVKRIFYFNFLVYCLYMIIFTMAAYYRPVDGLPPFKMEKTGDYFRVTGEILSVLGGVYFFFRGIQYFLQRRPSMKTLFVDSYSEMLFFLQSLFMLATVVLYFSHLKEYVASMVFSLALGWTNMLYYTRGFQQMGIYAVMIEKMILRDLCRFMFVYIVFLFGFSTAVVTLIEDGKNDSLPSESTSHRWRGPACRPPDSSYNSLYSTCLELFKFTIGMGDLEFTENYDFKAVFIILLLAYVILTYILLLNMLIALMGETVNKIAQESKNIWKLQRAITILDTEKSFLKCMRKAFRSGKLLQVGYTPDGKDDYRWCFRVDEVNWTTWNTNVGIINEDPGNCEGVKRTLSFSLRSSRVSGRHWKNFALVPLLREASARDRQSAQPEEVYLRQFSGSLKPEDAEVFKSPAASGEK
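Cells expressing TRPV1 were dye-loaded with Fluo-8 and read kinetically: 10 s baseline, 3 min after compound (agonist portion), then 2 min after EC20 capsaicin (allosteric enhancer portion). Calcium-bound dye fluorescence at 480/520 nm.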
RORg inh = inhibitors of mouse ROR gamma transcriptional activity; 310,000 tested, 5.4% active; Drosophila S2 Gal4-RORgamma UAS-luciferase reporter, 20 h; Potency, µM (doses to about 53.6 µM), for the others: at the top dose activity change, negative = inhibition, actives largely listed as inhibitors; also: potency is read from the fitted curve at half-maximal effect; % is scaled to controls: 0 for no effect and ±100 for the full control effect; nearly all actives have a fitted effect of over 60% in size
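Using a luciferase readout, inhibitors were identified by reduced reporter activity in Drosophila cells coexpressing a copper-inducible Gal4–ROR gamma fusion and UAS-driven Photinus luciferase, incubated 20 hr after 700 uM copper sulfate.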
TRPV1 potentiator = potentiators of human vanilloid receptor 1 (TRPV1); 320,000 tested, 0.02% active; potentiation, % at 8.33 µM; TRPV1-expressing cells, Fluo-8 calcium influx, capsaicin EC20 potentiation; in the data active = potentiation above about 80%; inconclusive = between about 30% and that limit; also: 0% is about no effect
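Cells expressing TRPV1 were dye-loaded with Fluo-8 and read kinetically: 10 s baseline, 3 min after compound (agonist portion), then 2 min after EC20 capsaicin (allosteric enhancer portion). Calcium-bound dye fluorescence at 480/520 nm.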
VP16 counter = counter-screen for ROR gamma inhibitors: Gal4-VP16 reporter. Drosophila S2 Gal4-VP16 UAS-luciferase, luminescence, 20 h. Potency, µM (highest dose often 53.6 µM), inactives show at the top dose activity, negative = inhibition, most hits filed as inhibitors. 310,000 tested, 3.5% active;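 also: Gal4-VP16 expression switched on by copper sulfate through the metallothionein promoter; potency is read from the fitted curve at half-maximal effect; % is scaled to controls: 0 for no effect and ±100 for the full control effect; nearly all actives have a fitted effect of over 50% in size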
Active calls of the source: *; ? = inconclusive; . = no result shown. Rows were chosen to be rich in hits. Some 5.8% of all compounds tested hit in one or more screens of this group. Unless noted, calls follow the shape of the dose curve; as a rule, active = well fitted curve in the direction sought with a large enough effect; inconclusive = small, poorly fitted or top-dose-only effect, or another doubt; inactive = no such curve, though single readings can be large; an effect the other way counts as inactive or inconclusive.

SMILES | uPA surface inh | TRPV1 agonist | RORg inh | TRPV1 potentiator | VP16 counter
CCC1Oc2ccc(C)cc2N(CC(=O)NCc2cccc(OC)c2)C1=O (stereo unspecified) | 1% | . | ? | . | 22µM*
Cc1ccc(-c2nnc(NC(=O)CCS(=O)(=O)c3ccc(F)cc3)o2)c(C)c1 | 3% | -3 | . | 11 | .
CC(=O)NS(=O)(=O)c1ccc(NC(=O)c2ccc3c(c2)OCO3)cc1 | 11% | 2 | 20µM* | -48 | 0%
COC(=O)[C@H]1[C@@H]2C[C@H]3c4[nH]c5ccccc5c4CCN3C[C@@H]2CC[C@@H]1O | . | . | 5% | . | -5%
CC(C)(C)c1nc(SCC(=O)N2CCCC2)c2ccccc2n1 | 1% | 1 | -18% | 4 | -7%
NC(N)=NCCC[C@H](NC(=O)[C@H](Cc1ccccc1)NC(=O)[C@@H]1CCCN1C(=O)[C@H](CO)NC(=O)[C@H](Cc1ccccc1)NC(=O)CNC(=O)[C@@H]1CCCN1C(=O)[C@@H]1CCCN1C(=O)[C@@H](N)CCCN=C(N)N)C(=O)O | . | . | -1% | . | -4%
CCNc1ncc2nc(-c3ccc(OC)cc3)c(=O)n(CCC#N)c2n1 | . | . | 5% | . | -4%
CCC(=O)Nc1c(-c2ccccc2)c(=O)c2ccccc2n1C | -2% | 1 | 10% | 7 | -5%
CC(=Nc1ccccc1O)c1sc2ccccc2c1O | ? | 26 | 2µM* | -3 | ?
Cc1c(Cl)cccc1-n1c(SCC(=O)N2CCC(C(=O)O)CC2)nc2ccccc2c1=O | 2% | 3 | 3% | 1 | 21%
CC1(C)C2CCC(C2)C1C/C=N/NC(N)=S (stereo unspecified) | -4% | . | 1.8µM* | . | 4µM*
COc1ccc(C2CC(c3ccc(OC)cc3)n3nc(NC(=O)c4ccco4)nc3N2)cc1 (stereo unspecified) | 2% | 0 | 6.3µM* | -3 | 16µM*
Cc1ccc2c(c1)N(CC(=O)Nc1ccccc1F)C(=O)C(C)O2 (stereo unspecified) | -1% | . | . | . | .
CC(C)(C)NC(=O)C(=O)NNC(=O)c1ccc(C(C)(C)C)cc1 | 3% | 25 | 8.9µM* | -12 | ?
O=C(NNC(=S)NCc1ccccc1)c1cccnc1 | 9% | -2 | -21% | 0 | -5%
Cc1sc2nc(CN(C(=O)c3cccs3)C3CCCC3)[nH]c(=O)c2c1C | 1% | 7 | 11µM* | 13 | ?
COC(/C(=N/O)c1ccc(Cl)cc1)c1ccccc1 (stereo unspecified) | -16% | 7 | 5.6µM* | -3 | 4.5µM*
COC(=O)/C=C1\S/C(=N/N=C/c2ccccc2)NC1=O | -13% | 1 | ? | 0 | ?
COc1ccc(C2Oc3ccccc3C3=C2C(c2cccs2)n2ncnc2N3)cc1 (stereo unspecified) | -9% | ? | ? | -36 | 2.5µM*
Cc1ccc2nc(/C(C#N)=C\c3ccc(N4CCOCC4)o3)[nH]c2c1 | -6% | 5 | ? | 2 | -1%
Cc1nc2ccccc2n1Cc1ccc(Cl)cc1 | ? | 16 | ? | -7 | 10µM*
c1ccc(-n2ncc3c(NC4CCCCCC4)ncnc32)cc1 | ? | 27 | -6% | -8 | -6%
CCCc1nc2sc3c(SCC(=O)NCc4ccco4)ncnc3c2c2c1CCC2 | . | 3 | 17% | -4 | 0%
O=C(NC(=S)Nc1ccc(Cl)cn1)C12CC3CC(CC(C3)C1)C2 | -27% | -1 | 6.3µM* | 12 | 4µM*
O=C(Nc1cccc([N+](=O)[O-])c1)N1CCN(c2ccccc2)CC1 | 4% | 100* | -1% | -17 | -29%
SMILES | uPA surface inh | TRPV1 agonist | RORg inh | TRPV1 potentiator | VP16 counter
COC(=O)C/C=N/N=C1/NC(=O)/C(=C/C(=O)O)S1 | 5% | 0 | 14% | 1 | 16%
CC1CC(C)CN(C(=O)CCNC(=O)c2ccccc2Cl)C1 (stereo unspecified) | -2% | 3 | 16µM* | 1 | ?
N=c1n(CC(=O)c2cccc([N+](=O)[O-])c2)c2ccccc2n1Cc1ccccc1 | -5% | 3 | 7.1µM* | 3 | ?
CCCCN(CCCC)S(=O)(=O)c1ccc(C(=O)Nc2nnc(CSC)o2)cc1 | -9% | -2 | 0.32µM* | -18 | 0.89µM*
CC1Cc2ccccc2N1C(=S)NC(=O)c1ccco1 (stereo unspecified) | -2% | 0 | 4.5µM* | 5 | 4µM*
COc1cccc(/C=N/Nc2ccc(C(=O)O)cc2)c1O | ? | 2 | 0.032µM* | 6 | ?
CC(=O)Nc1ccc(NC(=O)c2nc(-c3ccccc3)oc2C)cc1 | -2% | 30 | 27% | -8 | 0%
Cn1c(=O)c([N+](=O)[O-])c(-n2ccnc2)c2ccccc21 | . | -2 | ? | 23 | 7.9µM*
Cc1ccccc1C(=O)OCC(=O)NCC1COc2ccccc2O1 (stereo unspecified) | 0% | 3 | . | 19 | .
CCNc1nc(NCC)nc(N(C#N)C(C)C)n1 | -5% | 14 | 1% | -13 | 13%
COc1ccc(C2/C=C\CN(S(=O)(=O)c3ccc(C)cc3)C(Cc3ccccc3)C(=O)N2Cc2ccc(F)cc2)cc1 (stereo unspecified) | . | . | 10µM* | . | -11%
CC(=O)OCC(NC(=O)C(COCc1ccccc1)NC(=O)OC(C)(C)C)C1OC(n2cc(F)c(=O)[nH]c2=O)C(OC(C)=O)C1OC(C)=O (stereo unspecified) | . | . | 3% | . | -15%
CC(=O)Nc1cnc(NC(=O)c2cccc(F)c2)cc1C | 1% | 4 | 4µM* | -2 | ?
CC(=O)c1sc(NC(=O)COc2ccc(C)c(C)c2)nc1C | 4% | -3 | -3% | 1 | -11%
C[C@H](NC(=O)c1nc[nH]c1C(=O)N[C@@H](Cc1ccccc1)C(=O)OC(C)(C)C)C(=O)OCc1ccccc1 | -18% | ? | 7.9µM* | -9 | ?
O=C(Nc1ccc(Cl)cc1)c1csc(-c2ccccc2)n1 | . | 81* | 2% | -25 | -21%
CCCc1cc(C(=O)Cc2ccc(F)cc2)c(O)cc1O | 3% | 0 | 11µM* | 9 | ?
Cc1nc(C)c(-c2csc(Nc3ncccc3C)n2)s1 | -11% | 11 | -31% | -2 | -21%
O=C(Nc1nc2ccc([N+](=O)[O-])cc2s1)c1ccco1 | . | 5 | ? | 1 | 20%
Oc1c(Cl)cc(Cl)cc1/C=N/NC(=S)NC1CC2C=CC1C2 (stereo unspecified) | -6% | 1 | 4.5µM* | ? | 20µM*
CCN(CC)c1ccc(C(=O)Nc2ccccc2)cc1[N+](=O)[O-] | 4% | 82* | 41% | -13 | -14%
CCN(C(=O)CSc1nnc(-c2ccco2)n1CC)c1c(N)n(Cc2ccccc2)c(=O)[nH]c1=O | 3% | -2 | . | -3 | .
CC1=CC(=O)C2=C(C)C[C@H](OC(=O)Cc3ccccc3)C3[C@H](OC(=O)[C@H]3C)C12 (stereo partly specified) | . | . | 10% | . | 2%
CC(NC(=O)c1cnc2ccccc2n1)c1ccccc1 (stereo unspecified) | -3% | 3 | ? | 0 | 8%

Compound activity: PubChem, National Center for Advancing Translational Sciences (NCATS)
